Measurements published in PubChem BioAssay.
Active and inactive are the calls of the source. The rule behind the calls is not given here.

How the values were obtained:
[1] = test system: Botulinum neurotoxin type F light chain protease (Clostridium botulinum); assay: Botulinum neurotoxin type F light chain protease inhibition, multiplex microsphere flow cytometry, validation set (AID 588459); conditions: multiplex microsphere protease substrate cleavage assay, at 10 µM, active compounds read high
[2] = molecular target: Botulinum neurotoxin type A (Clostridium botulinum) (UniProt P0DPI0); assay: BoNT/A light chain protease inhibitors, biochemical, multiplex microsphere flow cytometry, validation set (AID 588460); conditions: at 10 µM, active compounds read high
[3] = molecular target: Lethal factor (Bacillus anthracis) (UniProt P15917); assay: Lethal factor protease inhibitors, Bacillus anthracis, multiplex microsphere cleavage assay, validation set (AID 588461); conditions: flow cytometry, at 10 µM, active compounds read high

Measured: inhibition

Chain of Botulinum neurotoxin type A (Clostridium botulinum) (P0DPI0 whole entry, looked up): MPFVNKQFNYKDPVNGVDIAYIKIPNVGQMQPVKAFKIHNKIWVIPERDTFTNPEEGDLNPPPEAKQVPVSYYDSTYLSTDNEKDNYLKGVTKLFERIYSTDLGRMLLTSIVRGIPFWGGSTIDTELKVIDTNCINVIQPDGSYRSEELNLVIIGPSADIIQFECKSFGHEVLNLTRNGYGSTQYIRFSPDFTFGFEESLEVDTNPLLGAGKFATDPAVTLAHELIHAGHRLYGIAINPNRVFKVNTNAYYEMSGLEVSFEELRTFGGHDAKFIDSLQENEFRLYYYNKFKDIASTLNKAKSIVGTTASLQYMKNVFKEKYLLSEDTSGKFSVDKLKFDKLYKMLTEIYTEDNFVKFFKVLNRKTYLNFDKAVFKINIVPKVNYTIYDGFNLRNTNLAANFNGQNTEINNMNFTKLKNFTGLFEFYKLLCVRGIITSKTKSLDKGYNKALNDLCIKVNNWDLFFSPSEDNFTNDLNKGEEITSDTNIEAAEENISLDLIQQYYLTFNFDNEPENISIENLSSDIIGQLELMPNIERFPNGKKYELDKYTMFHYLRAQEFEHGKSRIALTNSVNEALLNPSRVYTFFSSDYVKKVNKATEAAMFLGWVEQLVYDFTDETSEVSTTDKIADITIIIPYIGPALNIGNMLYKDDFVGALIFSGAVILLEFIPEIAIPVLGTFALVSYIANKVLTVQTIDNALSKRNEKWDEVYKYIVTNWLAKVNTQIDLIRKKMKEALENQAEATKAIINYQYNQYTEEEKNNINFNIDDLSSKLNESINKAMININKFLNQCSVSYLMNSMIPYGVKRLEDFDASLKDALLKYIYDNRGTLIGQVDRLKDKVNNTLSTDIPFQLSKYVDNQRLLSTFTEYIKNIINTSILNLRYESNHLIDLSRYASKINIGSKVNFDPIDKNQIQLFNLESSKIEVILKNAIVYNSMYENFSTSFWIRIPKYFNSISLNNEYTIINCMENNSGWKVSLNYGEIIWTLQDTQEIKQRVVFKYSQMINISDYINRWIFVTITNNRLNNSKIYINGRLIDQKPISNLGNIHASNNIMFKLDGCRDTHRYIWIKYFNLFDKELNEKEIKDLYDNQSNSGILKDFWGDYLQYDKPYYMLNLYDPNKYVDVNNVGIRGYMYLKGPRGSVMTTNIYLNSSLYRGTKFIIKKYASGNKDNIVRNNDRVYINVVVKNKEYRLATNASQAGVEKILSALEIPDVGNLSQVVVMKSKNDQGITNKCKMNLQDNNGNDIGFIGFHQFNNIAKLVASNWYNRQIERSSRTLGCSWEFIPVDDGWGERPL
Chain of Lethal factor (Bacillus anthracis) (P15917 whole entry, looked up): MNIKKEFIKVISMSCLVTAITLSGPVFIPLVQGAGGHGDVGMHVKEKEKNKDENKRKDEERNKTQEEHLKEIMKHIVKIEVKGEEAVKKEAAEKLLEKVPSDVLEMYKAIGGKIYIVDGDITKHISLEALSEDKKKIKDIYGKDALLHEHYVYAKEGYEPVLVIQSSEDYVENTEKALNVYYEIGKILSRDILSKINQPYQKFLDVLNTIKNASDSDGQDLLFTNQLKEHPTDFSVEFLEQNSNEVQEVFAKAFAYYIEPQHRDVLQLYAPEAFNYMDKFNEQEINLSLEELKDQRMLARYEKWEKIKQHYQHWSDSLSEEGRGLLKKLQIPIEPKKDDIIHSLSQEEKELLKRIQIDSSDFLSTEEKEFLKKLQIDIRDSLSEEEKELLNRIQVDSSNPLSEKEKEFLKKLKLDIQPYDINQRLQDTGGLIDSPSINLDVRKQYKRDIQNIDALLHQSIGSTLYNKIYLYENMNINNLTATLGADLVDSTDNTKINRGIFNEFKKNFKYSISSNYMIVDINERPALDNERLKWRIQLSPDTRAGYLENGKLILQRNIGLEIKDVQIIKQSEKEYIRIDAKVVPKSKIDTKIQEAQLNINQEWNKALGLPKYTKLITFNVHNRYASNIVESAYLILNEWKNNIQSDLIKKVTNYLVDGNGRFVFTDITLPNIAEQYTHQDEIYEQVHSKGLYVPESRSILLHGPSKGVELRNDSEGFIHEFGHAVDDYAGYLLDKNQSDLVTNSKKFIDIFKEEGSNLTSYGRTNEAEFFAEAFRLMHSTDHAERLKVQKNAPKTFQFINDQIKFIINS

O=C(O)CCCCCCCC(=O)O
inactive: [1] 1.1% | [2] -0.8% | [3] -1.4%

COc1ccc(C(=O)Nc2ncc3c(n2)CC(C)CC3=O)cc1 (configuration not stated)
inactive: [1] -1.5% | [2] -0.9% | [3] -4.5%

CCCC(=O)Nc1ccc(OCC(O)CNC(C)C)c(C(C)=O)c1 (configuration not stated)
inactive: [1] 2% | [2] 1.1% | [3] -26.9%

Cc1cc(C)c2c(CCl)cc(=O)oc2c1
inactive: [1] -4.3% | [2] -1.5% | [3] -3.4%

CC1/C(=C\c2ccc(Cl)cc2)C(=O)C2CC1C2(C)C (configuration not stated)
inactive: [1] 5.2% | [2] 0.2% | [3] -9.7%

COc1ccc(C2=NOC(COc3ccc4c(C)cc(=O)oc4c3)C2)c(OC)c1 (configuration not stated)
inactive: [1] -0.4% | [2] 1.7% | [3] 0%

CCn1c(SCC(=O)c2ccccc2)nc2ccccc2c1=O
inactive: [1] -3% | [2] -0.1% | [3] -5.1%

O=C(CCCN1C(=O)/C(=C\c2cccs2)SC1=S)Nc1ccccn1
inactive: [1] 4% | [2] 5.2% | [3] 18.8%

COc1ccc(CNCCC2(C(C)C)CCOC(C)(C)C2)cc1 (configuration not stated)
inactive: [1] 1.9% | [2] 0.8% | [3] -4%

O=C(CCCN1CCC(O)(c2ccc(Cl)cc2)CC1)c1ccc(F)cc1
inactive: [1] -3.5% | [2] 1.1% | [3] 3.7%

COc1cccc2c(O)cc(=O)n(C)c12
inactive: [1] -7.7% | [2] -0.5% | [3] -8.1%

COc1cc(C(=O)OCCn2c(=O)c3c(ncn3CCN(C)C)n(C)c2=O)cc(OC)c1OC
inactive: [1] 5.1% | [2] 2.5% | [3] -3.1%

COC(=O)c1cc(-c2ccc(OC)c(OC)c2)on1
inactive: [1] 6.2% | [2] 1.7% | [3] 0.1%

CC(=O)N1CCN(c2ccc(OC[C@H]3CO[C@](Cn4ccnc4)(c4ccc(Cl)cc4Cl)O3)cc2)CC1
inactive: [1] -2.2% | [2] -1.1% | [3] -3.1%

NC(=O)c1ccccc1O
inactive: [1] -3.5% | [2] -1.1% | [3] 2.5%

CCN(Cc1cnn(C)c1)Cc1nc(C(c2ccccc2)c2ccccc2)no1
inactive: [1] 0.3% | [2] -2.2% | [3] -3.7%

O=C(c1cccc2ccccc12)C1CCCN(C(=O)CCN2CCCO2)C1 (configuration not stated)
inactive: [1] 1.2% | [2] 1.1% | [3] 2.5%

Brc1c(NC2=NCCN2)ccc2nccnc12
inactive: [1] -5.6% | [2] -0.8% | [3] -2.9%

CC(C)(C)C(=O)Nc1cccc(OC(F)(F)C(F)Cl)c1 (configuration not stated)
inactive: [1] 3.3% | [2] 0% | [3] -6%
